This note sets out measurements from PubChem BioAssay (NCI).

Test in all cases: NCI-60 one-dose screen, 48 h (100 = growth as untreated, 0 = no growth, -100 = all killed)
For one assay, the system named is HCT-15 colon. The note with it: 10 µM unless noted.
Another assay deals with HT29 colon. The note with it: 10 µM unless noted.
Another assay deals with SNB-75 CNS. The note with it: 10 µM unless noted.
The next assay concerns U251 CNS. The note with it: 10 µM unless noted.
The subject of a further assay is PC-3 prostate. The note with it: 10 µM unless noted.
The next assay deals with SK-MEL-5 melanoma. The note with it: 10 µM unless noted.
The next assay relates to UACC-62 melanoma. The note with it: 10 µM unless noted.
The test system of the next assay is LOX IMVI melanoma. The note with it: 10 µM unless noted.
Another assay has as its system SK-MEL-28 melanoma. The note with it: 10 µM unless noted.
Another assay relates to SN12C renal. The note with it: 10 µM unless noted.
Another assay concerns UO-31 renal. The note with it: 10 µM unless noted.
A further assay deals with ACHN renal. The note with it: 10 µM unless noted.
For the next assay, the system named is CAKI-1 renal. The note with it: 10 µM unless noted.
For another assay, the system named is A498 renal. The note with it: 10 µM unless noted.
The next assay relates to MOLT-4 leukemia. The note with it: 10 µM unless noted.
The test system of the next assay is SK-MEL-2 melanoma. The note with it: 10 µM unless noted.
A further assay has as its system EKVX NSCLC. The note with it: 10 µM.
The subject of a further assay is CCRF-CEM leukemia. The note with it: 10 µM.
Another assay deals with SNB-19 CNS. The note with it: 10 µM unless noted.
Another assay has as its system TK-10 renal. The note with it: 10 µM unless noted.

This is part of a sample that, as a whole, favours compounds with a hit. Of some 83,000 tested, about 20% had one in any assay.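 A percent growth of 40 corresponds to 60% growth inhibition; 0 means no net growth; -100 means all cells died. Active threshold: below 10.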 A number with no mark means an inactive call. The source made the active and inactive calls.

As to `Br/C(=N\Nc1nn[nH]n1)c1ccccc1`, the growth with HCT-15 colon was 96.6%; in the assay with HT29 colon, 110%; in the assay on SNB-75 CNS it was 80.8%; in the assay on U251 CNS, 99.6%; in the assay with PC-3 prostate, 96.1%; with SK-MEL-5 melanoma it was 102%. For the same compound, the growth in the assay with UACC-62 melanoma was 101%; in the assay with LOX IMVI melanoma it was 86.3%; in the assay with SK-MEL-28 melanoma it was 109%; in the assay on SN12C renal it was 98.7%; in the assay with UO-31 renal, 78.6%; in the assay on ACHN renal, 92.7%. Also, the growth with CAKI-1 renal was 92.5%; with A498 renal, 114%; in the assay on MOLT-4 leukemia it was 105%.
Regarding `O=C1CSC(c2ccccc2Cl)N1c1nnc(-c2ccncc2)o1` (stereo not given), the growth with HCT-15 colon was 98.5%; in the assay with HT29 colon it was 98.4%; with SNB-75 CNS, 95.4%; in the assay with U251 CNS, 96.6%; in the assay on PC-3 prostate, 98.5%; with UACC-62 melanoma, 92.3%. Further, the growth is 102% in the assay on LOX IMVI melanoma; 101% in the assay on SK-MEL-28 melanoma; 101% in the assay with SK-MEL-2 melanoma; 93.2% in the assay on EKVX NSCLC; 98.3% in the assay with SN12C renal; 90.8% with UO-31 renal. Further, the growth is 94.3% in the assay with ACHN renal; 107% in the assay on CAKI-1 renal; 72.4% in the assay with A498 renal; 102% in the assay with CCRF-CEM leukemia; 94.3% in the assay with MOLT-4 leukemia.
As to `COc1ccc(C(=O)N2N=C(c3ccc(Br)cc3)CC2c2cn(-c3ccccc3)nc2-c2ccccc2)cc1` (stereo not given), the growth with HCT-15 colon was 58.9%; with SNB-75 CNS it was 70.4%; in the assay on SNB-19 CNS, 65.3%; in the assay on U251 CNS, 6.67% (active); with PC-3 prostate, 36.1%; in the assay with SK-MEL-5 melanoma, 92.3%. In addition, the growth is 74.7% with UACC-62 melanoma; 44.5% in the assay with LOX IMVI melanoma; 61.2% in the assay on SK-MEL-28 melanoma; 78.5% with EKVX NSCLC; 58.9% with SN12C renal; 84.5% in the assay with UO-31 renal. For the same compound, the growth with ACHN renal was 87.8%; in the assay with CAKI-1 renal, 75%; with A498 renal it was 89.1%; in the assay on CCRF-CEM leukemia it was 67.9%; in the assay on MOLT-4 leukemia, 46.1%.
Turning to `O=c1c2c(c3ccccc3n1-c1ccccc1)NC(=S)NC2c1ccccc1` (stereo not given), the growth in the assay on HCT-15 colon was 97.1%; in the assay on HT29 colon, 132%; in the assay with SNB-19 CNS, 99%; in the assay with U251 CNS, 107%; in the assay with PC-3 prostate it was -47.1% (active); in the assay on SK-MEL-5 melanoma, 97.9%. Also, the growth in the assay with UACC-62 melanoma is 96%; in the assay with LOX IMVI melanoma it was 97.9%; in the assay on SK-MEL-28 melanoma, 116%; in the assay on EKVX NSCLC it was 97.1%; in the assay on SN12C renal it was 90.4%; with UO-31 renal it was 71.7%. The growth in the assay on TK-10 renal was 226%; with ACHN renal, 96.1%; in the assay with CAKI-1 renal it was 105%; in the assay on A498 renal it was 102%; in the assay on CCRF-CEM leukemia it was -25% (active); in the assay with MOLT-4 leukemia, 66.2%.
Regarding `O=c1[nH]c(=S)[nH]c(O)c1/C=C1\C=Nc2ccccc21`, the growth was 56.2% with HCT-15 colon; 58.6% in the assay on HT29 colon; 71.8% in the assay on SNB-75 CNS; 24% in the assay with U251 CNS; 61.7% in the assay on PC-3 prostate; 75.8% in the assay on SK-MEL-5 melanoma. For the same compound, the growth in the assay on LOX IMVI melanoma was 67%; in the assay with SK-MEL-28 melanoma it was 96.8%; in the assay with SK-MEL-2 melanoma, 128%; with EKVX NSCLC, 75.1%; in the assay with UO-31 renal, 31.1%; with TK-10 renal it was 86.9%. Also, the growth in the assay on ACHN renal was 82.5%; in the assay on CAKI-1 renal, 27.3%; in the assay with CCRF-CEM leukemia it was 4.02% (active); with MOLT-4 leukemia, 42.4%.
On to `Nc1nc2cc(O)ccc2n2cc3c(F)cccc3c12`, for which the growth is 35.6% in the assay with HCT-15 colon; 20.7% with HT29 colon; 35.9% in the assay on SNB-19 CNS; 32.8% in the assay on U251 CNS; 42.2% with PC-3 prostate; 14.2% in the assay on SK-MEL-5 melanoma. For the same compound, the growth in the assay with UACC-62 melanoma was 39%; with LOX IMVI melanoma, 34.9%; with SK-MEL-28 melanoma, 20%; in the assay with EKVX NSCLC, 24.8%; in the assay with UO-31 renal, 2.79% (active); in the assay with TK-10 renal, -12.5% (active). Further, the growth in the assay with ACHN renal is 18.9%; in the assay with CAKI-1 renal, -12.1% (active); with A498 renal, 41.5%; in the assay with CCRF-CEM leukemia, 58.4%; in the assay on MOLT-4 leukemia it was 3.96% (active).
For `C=C1CCC2C3(C)COC(c4ccccc4)OC3CCC2(C)C1C/C=C1/C(=O)OCC1O` (stereo not given), the growth was 61.9% with HCT-15 colon; 54.1% in the assay on HT29 colon; 35.9% in the assay with SNB-75 CNS; 64.9% in the assay with U251 CNS; 67.4% in the assay on UACC-62 melanoma; 72.6% in the assay on LOX IMVI melanoma. Further, the growth with SK-MEL-2 melanoma was 66.7%; in the assay on EKVX NSCLC it was 104%; with SN12C renal, 66.7%; with UO-31 renal it was 42.9%; in the assay on TK-10 renal, 105%; with ACHN renal, 86.7%. Moreover, in the assay with CAKI-1 renal, the growth was 133%.
For `Cc1cc2cn3c4ccc(O)cc4[nH]c(=O)c3c2cc1C`, the growth was 3.8% (active) in the assay on HCT-15 colon; -67.6% (active) in the assay with HT29 colon; 40.7% with SNB-19 CNS; -44.1% (active) in the assay on U251 CNS; 37.5% in the assay on PC-3 prostate; -31.5% (active) with SK-MEL-5 melanoma. Further, the growth was 49% in the assay on UACC-62 melanoma; 4.61% (active) with LOX IMVI melanoma; -14.3% (active) in the assay with SK-MEL-28 melanoma; 41.3% in the assay on EKVX NSCLC; 38.5% with SN12C renal; 3.07% (active) in the assay on UO-31 renal. Further, the growth with TK-10 renal was 0.912% (active); in the assay on ACHN renal, 11.8%; with CAKI-1 renal it was -5.2% (active); in the assay on A498 renal it was 18.6%; in the assay on CCRF-CEM leukemia it was -7.53% (active); in the assay with MOLT-4 leukemia, -18.2% (active).
Regarding `OCCN1CCN(CC/C=C2/c3ccccc3Sc3ccc(C(F)(F)F)cc32)CC1`, the growth in the assay with HCT-15 colon is 71.1%; in the assay with HT29 colon, 15.8%; in the assay with SNB-75 CNS, 56.5%; with U251 CNS, 41%; in the assay with SK-MEL-5 melanoma, 56.5%; in the assay on UACC-62 melanoma it was 14.4%. Further, the growth with LOX IMVI melanoma is 65.5%; in the assay with SK-MEL-28 melanoma, 68%; in the assay with SN12C renal, 72.6%; in the assay with UO-31 renal, 40.1%; with ACHN renal it was 79%; in the assay on CAKI-1 renal, 74.9%. For the same compound, the growth in the assay on A498 renal was 79.2%; with MOLT-4 leukemia, 41.3%.
